Calls of active or inactive are those of the source.
assay: osmotic lysis modulators in infected erythrocytes, primary screen, PSAC antagonist project, cell-based, P. falciparum Indochina, OD700, 3 h (AID 1156); details: higher = more signal, called active from +8 up or from −8 down

Compound | z-score
O=C1OCC=C[C@H]2OC34C=CCN(c5ccc6ccccc6c5)C(=O)[C@H]3N(CCCCCCO)C(=O)[C@@H]4[C@@H]12 (stereo partly specified) | 0.966 (inactive)
[N-]=[N+]=Nc1ccccc1C[C@]1(C(N)=O)N=C(c2ccc(OCCCO)cc2)O[C@H]1c1ccccc1 | 1.84 (inactive)
O=C1OCCC/C=C\[C@H]2OC34C=CCN(Cn5nnc6ccccc65)C(=O)[C@H]3N(CCO)C(=O)[C@@H]4C12 (stereo partly specified) | 0.292 (inactive)
COc1cc2c(cc1OC)CN(C(=O)[C@H]1[C@@H]3C(=O)O[C@@H](c4ccccc4)[C@@H](c4ccccc4)N3[C@@H](c3ccc(O)cc3)[C@]13C(=O)Nc1ccc(C#CC4=CCCCC4)cc13)CC2 | 0.79 (inactive)
Cc1ccc(S[C@]2(C(=O)NCC(C)C)CC(=O)N(Cc3cc(C(F)(F)F)cc(C(F)(F)F)c3)[C@@H]2c2ccc(CO)cc2I)cc1 | 0.767 (inactive)
CCCC[C@@H]1C[C@H]1[C@@H](NC(=O)c1ccco1)c1ccc(C(=O)OC)cc1 | 0.394 (inactive)
O=C1O[C@H](c2ccccc2)[C@H](c2ccccc2)N2[C@H]1[C@@H](C(=O)O)[C@]1(C(=O)Nc3ccc(C#CC4=CCCCC4)cc31)[C@H]2c1ccccc1OCCO | -14.6 (active)
CC(=O)N1Cc2ccccc2C[C@@]2(COC(c3ccc(OCCCO)cc3)=N2)C1=O | 2.79 (inactive)

assay: PSAC antagonists in infected red cells, primary screen, cell-based, P. falciparum Indochina, OD700, 18 h (AID 1157); details: P. falciparum Indochina infected erythrocytes, osmotic lysis OD700, 18 h; higher = more signal, called active from +8 up or from −8 down

Compound | z-score
C[N+](C)(C)CCCCNC(=O)[C@H]1C[C@H]2C(=O)N[C@@H](Cc3ccccc3)C(=O)N2[C@H]1c1ccc(O)cc1 | 0.228 (inactive)
[N-]=[N+]=NCc1ccccc1C[C@]1(C(=O)N2CCOCC2)N=C(c2ccc(OCCCO)cc2)O[C@H]1c1ccccc1N=[N+]=[N-] | 1.92 (inactive)
CC(=O)NCCCC[C@@H]1NC(=O)[C@@H]2C[C@H](C(=O)NCCCCN(C)C)[C@H](c3cccc(OCCO)c3)N2C1=O | 0.105 (inactive)
COc1ccc(C(O)C2C=CC3C(=O)N(c4ccccc4)C(=O)C3N2Nc2ccc(C(C)C)cc2)cc1OCc1ccccc1 (stereo unspecified) | 1.47 (inactive)
[N-]=[N+]=Nc1ccccc1[C@H]1OC(c2ccc(OCCCO)cc2)=N[C@@]1(Cc1ccccc1)C(=O)O | 7.43 (inactive)
O=C(NCc1ccccc1)[C@@]1(Cc2ccccc2)N=C(c2ccc(OCCCO)cc2)O[C@H]1c1ccccc1 | 0.86 (inactive)
CCOC1=C2C(CN(S(=O)(=O)c3ccc(C)cc3)C2c2ccc(C)cc2)C2C(=O)N(c3ccccc3)C(=O)C2C1 (stereo unspecified) | 0.855 (inactive)
CCOC(=O)C[C@H]1[C@H](OC(=O)c2ccc(C(=O)c3ccccc3)cc2)[C@@H](NC(=O)c2ccc(-c3ccccc3)cc2)c2cc(OCCCO)ccc2N1C(=O)c1ccccc1 | -0.16 (inactive)
COCCOC(=O)N1C(=O)[C@@]2(c3cc(C#Cc4ccc(OC)cc4)ccc31)[C@H](c1ccc(O)cc1)N1[C@H](c3ccccc3)[C@H](c3ccccc3)OC(=O)[C@H]1[C@@H]2C(=O)NC[C@H](O)c1ccccc1 | 0.532 (inactive)
COc1ccc(C(=O)O[C@H]2CC[C@]3(C)C4=C(CCC3C2(C)C)[C@]2(C)CC[C@H]([C@H](C)CCCC(C)C)[C@@]2(C)CC4)cc1 (stereo partly specified) | -1.6 (inactive)
COc1ccc(C(=O)Nc2ccc(CN3C(=O)[C@@]4(O[C@@H](CCn5cc([C@H](O)c6ccccc6)nn5)[C@H]([Si](C)(C)c5ccc(OC)cc5)[C@H]4C)c4ccccc43)cc2)cc1 | 1.43 (inactive)
O=C1c2ccccc2[C@@]2(Cc3ccccc3N(CCN3CCOCC3)C2=O)[C@H](c2ccc(CO)cc2)N1Cc1ccccc1 | 0.646 (inactive)
CC[C@@H]1C=C(C(=O)O)[C@H](c2ccco2)N1S(=O)(=O)c1ccc(C)cc1 | 0.953 (inactive)
O=C1OCCC/C=C\[C@H]2OC34C=CCN(CCN5CCOCC5)C(=O)[C@H]3N(CCCO)C(=O)[C@@H]4C12 (stereo partly specified) | -0.352 (inactive)
COC(=O)[C@@]1(Cc2ccccc2)[C@H]2c3cc(C(=O)N4CCCC4)n(Cc4nc5ccccc5[nH]4)c3C[C@H]2CN1C(=O)c1ccccc1 | 0.959 (inactive)
CC(C)c1ccc(NN2C(C(O)C(c3ccccc3)c3ccccc3)C=CC3C(=O)N(c4ccccc4)C(=O)C32)cc1 (stereo unspecified) | 0.948 (inactive)
C#CCN(Cc1ccccc1Br)C(/C=C/c1ccccc1)CO (stereo unspecified) | 0.696 (inactive)
O=C1C2C=CC(C(O)c3c(F)cccc3Cl)N(Nc3ccccc3)C2C(=O)N1c1ccccc1 (stereo unspecified) | 1.93 (inactive)
